Data: article PMC5540273 (PLoS ONE, 2017)

How the values were obtained:
Conditions in all cases: concentration: 1 μM, replicates: in singlicate; n = 1
TAK1 = system: T1, TAK1
T1 construct: gene MAP3K7

TAOK1 = system: TAOK1
TAOK2 = system: TAOK2
TAOK3 = system: TAOK3
TBK1 = system: TBK1
TEC = system: TEC
TESK1 = system: TESK1
TGFBR1 = system: TGFBR1
TGFBR2 = system: TGFBR2
TIE1 = system: TIE1
TIE2 = system: T2, TIE2
T2 construct: gene TEK

TLK1 = system: TLK1
TLK2 = system: TLK2
TNIK = system: TNIK
TNK1 = system: TNK1
TNK2 = system: TNK2
TNNI3K = system: TNNI3K
TRKA = system: T3, TRKA
T3 construct: gene NTRK1

TRKB = system: TRKB
TRKC = system: T4, TRKC
T4 construct: gene NTRK3
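Note: KINOMEscan kinase panel screen.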

SMILES | %Inh (TAK1) | %Inh (TAOK1) | %Inh (TAOK2) | %Inh (TAOK3) | %Inh (TBK1) | %Inh (TEC) | %Inh (TESK1) | %Inh (TGFBR1) | %Inh (TGFBR2) | %Inh (TIE1) | %Inh (TIE2) | %Inh (TLK1) | %Inh (TLK2) | %Inh (TNIK) | %Inh (TNK1) | %Inh (TNK2) | %Inh (TNNI3K) | %Inh (TRKA) | %Inh (TRKB) | %Inh (TRKC)
Cl.NS(=O)(=O)c1cccc(Nc2cc(-c3ccc(F)cc3)n[nH]2)c1 [GW824645] | 0% | 0% | 36% | 13% | 35% | 0% | 6% | 23% | 1% | 0% | 2% | 0% | 0% | 45% | 0% | 0% | 0% | 40% | 44% | 31%
Cc1nc(N(C)[C@H]2CN(C(=O)CC#N)CC[C@H]2C)c2cc[nH]c2n1 | 6% | 10% | 0% | 0% | 0% | 4% | 0% | 0% | 0% | 1% | 3% | 3% | 7% | 0% | 3% | 11% | 0% | 17% | 0% | 0%
Cl.c1ccc(Cn2cnc3cc(Nc4ncnc5ccccc45)ccc32)cc1 [GW272142] | 0% | 0% | 0% | 0% | 7% | 11% | 1% | 6% | 0% | 48% | 0% | 0% | 0% | 0% | 0% | 15% | 0% | 0% | 0% | 0%
COC(=O)c1c(-c2ccccc2)c2cc(Br)ccc2c(=O)n1Cc1ccc(NC(=O)CCC(=O)O)cc1 | 19% | 0% | 0% | 0% | 22% | 10% | 39% | 10% | 0% | 0% | 0% | 19% | 0% | 0% | 17% | 0% | 0% | 0% | 0% | 35%
CCS(=O)c1ccc(-c2coc3ccc(-c4nnc(C)o4)cc23)cc1 (centres unmarked) | 21% | 0% | 0% | 0% | 2% | 0% | 0% | 4% | 9% | 0% | 10% | 17% | 0% | 12% | 0% | 3% | 0% | 28% | 5% | 5%
Cc1c(Cn2c(C)nn3c(=O)cc(N4CCO[C@H](C)C4)nc23)cccc1C(F)(F)F [GSK2373690] | 0% | 0% | 9% | 0% | 1% | 0% | 34% | 0% | 4% | 10% | 0% | 0% | 0% | 0% | 0% | 13% | 4% | 0% | 6% | 11%
Fc1cccc(CSc2nnc(-c3ccc4c(c3)CCO4)o2)c1 | 32% | 0% | 0% | 0% | 19% | 20% | 0% | 11% | 28% | 8% | 7% | 0% | 12% | 0% | 0% | 8% | 6% | 3% | 0% | 28%
O=C(NCc1cccs1)c1cc(C(=O)c2c(Cl)cccc2Cl)c[nH]1 [GW823670] | 0% | 0% | 7% | 0% | 6% | 0% | 0% | 27% | 0% | 8% | 2% | 0% | 0% | 5% | 26% | 0% | 0% | 0% | 0% | 0%
COC(=O)c1c(-c2ccccc2)c2cc(C)ccc2c(=O)n1Cc1ccccc1 | 0% | 0% | 0% | 0% | 0% | 1% | 0% | 0% | 0% | 0% | 0% | 9% | 0% | 0% | 0% | 0% | 0% | 0% | 0% | 0%
CCn1c(-c2nonc2N)nc2ccccc21 [SB-693162/GW549034] | 33% | 0% | 0% | 3% | 34% | 0% | 14% | 53% | 0% | 56% | 0% | 5% | 0% | 0% | 0% | 0% | 0% | 20% | 43% | 15%
Nc1ncnc2c1ncn2-c1ccc(Cl)cc1 [AH2635] | 0% | 0% | 0% | 0% | 15% | 9% | 4% | 0% | 6% | 0% | 0% | 0% | 0% | 0% | 0% | 0% | 0% | 14% | 0% | 16%
COc1ccc(-c2cc3c(C)nc(N)nc3n([C@H]3CC[C@H](OCCO)CC3)c2=O)cn1 | 19% | 0% | 0% | 0% | 6% | 0% | 6% | 0% | 3% | 0% | 0% | 14% | 0% | 0% | 34% | 0% | 1% | 0% | 0% | 0%
Cc1cccc(-c2nc(Nc3ccc4c(cnn4C)c3)c3ccccc3n2)n1 [GW876731] | 23% | 12% | 0% | 0% | 0% | 0% | 6% | – | 0% | 0% | 27% | 0% | 11% | 0% | 43% | 0% | 0% | 44% | 0% | 0%
Cn1c(=O)c(F)c(Nc2ccc(I)cc2F)c2c(=O)n(OC[C@H](O)CO)cnc21 | 0% | 0% | 27% | 0% | 52% | 30% | 31% | 20% | 13% | 0% | 9% | 0% | 0% | 0% | 29% | 0% | 4% | 0% | 0% | 0%
O=C(Nc1ccc2c(c1)OCO2)NC1CCN(c2ccnc(NCc3ccc(F)cc3)n2)CC1 [GSK1379859] | 0% | 0% | 0% | 2% | 2% | 0% | 0% | 0% | 0% | 0% | 0% | 0% | 0% | 0% | 0% | 7% | 1% | 0% | 15% | 6%
